In PubChem BioAssay (NCI):
Compounds without any hit were thinned out: in the full panel of roughly 83,000, 20% have a hit.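 For each line, cells grew in 96-well plates with the test compound present at a single concentration for 48 hours.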 A number with no mark means an inactive call. The source made the active and inactive calls. Rule for the calls: active = growth percent below 10; inactive = the rest.

Assays:
Assay in all cases: NCI-60 one-dose screen, 48 h (100 = growth as untreated, 0 = no growth, -100 = all killed)
Conditions in all cases: 10 µM unless noted
[1] = test system: SR leukemia
[2] = test system: RPMI-8226 leukemia
[3] = test system: OVCAR-8 ovarian
[4] = test system: OVCAR-5 ovarian
[5] = test system: OVCAR-4 ovarian
[6] = test system: SK-OV-3 ovarian
[7] = test system: IGROV1 ovarian
[8] = test system: OVCAR-3 ovarian
[9] = test system: HS 578T breast
[10] = test system: NCI/ADR-RES ovarian

Structure (SMILES)	growth [1]	growth [2]	growth [3]	growth [4] [%]	growth [5]	growth [6]	growth [7]	growth [8]	growth [9]	growth [10]
N[C@H]1CCC[C@@H]1NCCCCN1C(=O)c2cccc3cc([N+](=O)[O-])cc(c23)C1=O	-6.77% (active)	58.3%	37.1%	73.6	44.5%	42.1%	34.5%	53%	65.4%	77%
COc1ccc(/C=C/C(=O)c2cc(OC)c(OC)c(OC)c2)cc1OCC(=O)Nc1nc2ccc(OC(F)(F)F)cc2s1	11.6%	6.47% (active)	3.67% (active)	96.3	-7.18% (active)	-11.8% (active)	-1.97% (active)	-77.3% (active)	-20.8% (active)	-13.5% (active)
CCOC(=O)c1c(C)nc2ccccc2c1/C=C/c1ccccc1	60.3%	42.2%	53.8%	97	65%	91.5%	75%	79.6%	94.8%	24.8%
O=c1c2c3c(sc2n2c(-c4cc(-c5ccccc5)no4)nnc2n1Cc1ccccc1)CCCC3	55.7%	53.5%	40.9%	82.8	87.6%	124%	-11.9% (active)	78.7%	101%	80.6%
COc1cnc2c(c1)C(=O)c1c-2n(CCCCl)c(=O)c2ccncc12	17.1%	41.9%	66.2%	116	66.2%	89.3%	55.5%	2.98% (active)	84.3%	59%
COc1ccc(/C=C/C(c2cc(OC)c(OC)c(OC)c2)n2cncn2)cc1 (stereo not given)	18.9%	50.8%	52.2%	90.2	96.8%	35.5%	64.6%	9.06% (active)	51.2%	36.3%
C=C(C)[C@@H]1CC[C@]2(C(N)=O)CC[C@]3(C)[C@H](CC[C@@H]4[C@@]5(C)CC[C@H](OCCC#N)C(C)(C)[C@@H]5CC[C@]43C)[C@@H]12	72.7%	73.2%	86.9%	76.3	93.2%	79.5%	90%	110%	88.3%	89%
Cc1ccc(C)c(/C=C2\CN(C(=O)OC(C)(C)C)C/C(=C\c3cc(C)ccc3C)C2=O)c1	0.122% (active)	-24.4% (active)	12.7%	86.1	22%	87.7%	78.1%	13.1%	43.9%	26.5%
Cn1c(=O)c2[nH]c(SCC(=O)Nc3ccc(C(=O)/C=C/c4ccccc4Cl)cc3)nc2n(C)c1=O	78.1%	82.2%	95%	101	88.3%	97.3%	100%	94.7%	95.5%	101%
CCOC(=O)c1c(C)nc2c(c1N)CC(=O)N2Cc1ccc(OC)cc1	56.2%	67.1%	13.6%	80.4	7.06% (active)	8.96% (active)	46.4%	16.4%	29.4%	34.4%
CCOC(=O)c1c(C)nc2c(c1N)/C(=C/c1ccc(OC)cc1)C(=O)N2Cc1ccccc1	22.1%	5.58% (active)	50.4%	126	51.5%	90.5%	73.3%	41.7%	69.5%	52.4%
CC(C)(C)c1cc(Cl)c(O)c(CNCCO)c1	103%	113%	110%	112	104%	110%	117%	111%	82.7%	109%
O=C1c2ccccc2C(=O)C1c1ccc(Br)cc1	97.3%	82.9%	102%	107	98.8%	111%	104%	116%	99.3%	91.9%
O=c1cc(-c2ccccc2)[nH]c2ncc(-c3ccc(F)cc3)n12	16.1%	74.5%	89.4%	94.5	93.9%	82.1%	67%	54%	68%	45.3%
C/C(=N\O)c1ccc(NC(=O)CSc2nnc(-c3cc(-c4ccc(S(C)(=O)=O)cc4)nc4ccccc34)n2-c2ccccc2)cc1	62.4%	48.2%	82.6%	97.3	98.7%	115%	80.9%	102%	73.4%	96.8%
Cc1ccc(/C=C/C(=O)Nc2ncc(Cc3ccc(F)cc3)s2)o1	18.9%	54.2%	77.6%	64.1	85.4%	64.6%	54.1%	36.9%	49.2%	55.7%
CC1C(/C=N/NC(N)=S)C(C#N)(C#N)C1(C#N)C#N (stereo not given)	85.6%	96.6%	101%	116	103%	95.8%	109%	107%	91.7%	110%
N#Cc1cccc(C2C3=C(COC3=O)N(CCO)c3cc4c(cc32)CCC4)c1 (stereo not given)	14.8%	19.3%	5.25% (active)	43.5	56.4%	32.1%	22.5%	-10.5% (active)	28.2%	2.04% (active)
O=C(Nc1ncc(Cc2cc(C(F)(F)F)ccc2Cl)s1)c1cccs1	16.1%	55.7%	68.6%	83.9	63.4%	69.2%	52.7%	50.5%	71%	29.7%
CCO/C=N/C1=C(C#N)C(c2ccc(F)cc2)c2sc3c(F)cccc3c2O1 (stereo not given)	31.8%	41.9%	51.5%	83.4	67.8%	46.9%	50.3%	8.43% (active)	24.4%	25.6%
NC1(CO)COC(c2ccccc2)OC1 (stereo not given)	83.5%	108%	103%	94.9	130%	101%	104%	126%	106%	113%
c1ccc(CCNc2c3ccccc3nc3ccccc23)cc1	20.9%	19.5%	38.3%	53.4	35%	62.6%	28%	71%	73.3%	33.5%
COc1cc(OC)cc(-c2ccc(-c3ccc(C(=N)N)o3)o2)c1	-17.3% (active)	20.6%	64.3%	83.5	85.5%	88.2%	58.1%	25.7%	78%	68.9%
Cc1ccc(/C=C/C(=O)c2cccc(OCCCOc3cccc(C(=O)/C=C/c4ccc(C)cc4)c3)c2)cc1	25.9%	-0.643% (active)	87.5%	124	65.3%	99.2%	77.2%	82.4%	86.1%	91.4%
CN1CCN(C(=O)[C@@]2(C)CC[C@]3(C)CC[C@]4(C)C(=CC[C@@H]5[C@@]6(C)CCC(=O)NC(C)(C)[C@@H]6CC[C@]54C)[C@@H]3C2)CC1	-10.4% (active)	20.6%	64.1%	83.8	50.6%	53.8%	63.8%	57.8%	55.2%	59.6%
COc1cc(/C=C/C(=O)/C=C(O)/C=C/c2ccc(OC(=O)C34CC5CC(CC(C5)C3)C4)c(OC)c2)ccc1OC(=O)C12CC3CC(CC(C3)C1)C2	120%	105%	104%	97.1	104%	114%	92.5%	109%	94.2%	104%
NNCCc1ccc(NC(=O)CCCc2ccc(C(=O)Nc3ccccc3N)cc2)cc1	55.2%	41.8%	45.6%	74	70.1%	79.3%	86.8%	75%	77.8%	85%
